Hit rate of the full screen: of about 340,000 compounds, about 1,000 (0.29%) were called active. A selection follows. Results with a measured potency or affinity are listed apart. Values without a mark were called inactive. Rule as the data show it: inconclusive = inhibition above about 27% without an active follow-up result; inactive = below that.
Assay: NS1A inhibition, H1N1 influenza, cell based functional assay (AID 504329)
Details: percent inhibition, at 12.5 µM, stronger effect = higher value

Question: With `COc1ccc(C(=O)Nc2ccc(N3CCN(C(=O)C(C)C)CC3)cc2)cc1[N+](=O)[O-]` as the molecule, how does the inhibition read?
Answer: Its inhibition is -5.48%.

Question: Which inhibition does the source give for `CCOC(=O)C1CCCN(CCC(=O)Nc2ccc(F)c(F)c2)C1` (configuration not stated) here?
Answer: Its inhibition is -6.65%.

Question: With `c1ccc(CSC2=NCCCN2)cc1` as the molecule, how does the inhibition read?
Answer: The inhibition was 5.1%.

Question: For `Cc1ccc(NC(=O)CSc2nc3ccccc3c(=O)n2CCCC(=O)N2CCCC2)cc1`, which inhibition is on record?
Answer: Its inhibition is -0.44%.

Question: With `CC1=NN(c2cccc(F)c2)C(=O)/C1=C/c1ccc(N(C)C)cc1` as the molecule, how does the inhibition read?
Answer: The inhibition was 15.2%.

Question: Which inhibition does the source give for `CCN(CC)c1ccc(/C=C2/C(=O)ON=C2C)cc1` here?
Answer: The inhibition was 22.3%.

Question: Which inhibition does the source give for `COc1ccc(NC(=O)CN(C)CC(=O)NCCc2ccc(F)cc2)cc1` here?
Answer: The inhibition was -13.6%.

Question: With `COCCN(Cc1cc2cccc(C)c2n2nnnc12)C(=O)C(F)(F)F` as the molecule, how does the inhibition read?
Answer: Its inhibition is -4.57%.

Question: Which inhibition does the source give for `CN(CCc1cn[nH]c1)Cc1nc(Cc2ccccc2)no1` here?
Answer: Its inhibition is 3.23%.

Question: With `O=C(Oc1c(CN2CCOCC2)cc(Cl)c2cccnc12)c1ccccc1Cl` as the molecule, how does the inhibition read?
Answer: Its inhibition is 13.5%.

Question: Which inhibition does the source give for `O=C(Oc1c(CN2CCOCC2)cc(Cl)c2cccnc12)c1ccccc1` here?
Answer: Its inhibition is -7.41%.

Question: With `COc1ccc(C(=O)Oc2c(CN3CCOCC3)cc(Cl)c3cccnc23)cc1` as the molecule, how does the inhibition read?
Answer: The inhibition was 6.29%.

Question: With `Oc1c(CN2CCOCC2)cc(-c2ccccc2)cc1CN1CCOCC1` as the molecule, how does the inhibition read?
Answer: Its inhibition is 9.91%.

Question: For `Oc1c(CN2CCOCC2)cc(CN2CCOCC2)cc1CN1CCOCC1`, which inhibition is on record?
Answer: The inhibition was -23.8%.

Question: Which inhibition does the source give for `COc1cc(OC)cc(C(=O)Oc2c(CN3CCOCC3)cc(Cl)c3cccnc23)c1` here?
Answer: The inhibition was -7.03%.

Question: For `CN1CCN(Cc2ccc(OCc3ccccc3)cc2)CC1`, which inhibition is on record?
Answer: The inhibition was -2.13%.

Question: With `COc1ccc(CN2CCN(C)CC2)cc1OCc1ccccc1` as the molecule, how does the inhibition read?
Answer: Its inhibition is 0.12%.

Question: Which inhibition does the source give for `CC(/C=C1\SC(=S)N(CCC(=O)Nc2nc(C)cs2)C1=O)=C\c1ccccc1` here?
Answer: The inhibition was -4.32%.

Question: With `COc1ccc(/C=C/c2nc(C)c(-c3ccccc3)c(=O)[nH]2)cc1OC` as the molecule, how does the inhibition read?
Answer: The inhibition was 2.31%.

Question: With `CCOc1ccc(C2=CSC3=NCCN23)cc1[N+](=O)[O-]` as the molecule, how does the inhibition read?
Answer: Its inhibition is -15.6%.

Question: Which inhibition does the source give for `CCOc1ccc(NC(=S)Nc2ccc(OCc3ccccc3)cc2)cc1` here?
Answer: Its inhibition is 22%.

Question: With `CCCc1c(C(=O)Nc2ccc(F)cc2F)cnn1-c1ccccc1` as the molecule, how does the inhibition read?
Answer: The inhibition was 2.03%.

Question: With `c1ccc(COc2cccc(CN3CCCCC3)c2)cc1` as the molecule, how does the inhibition read?
Answer: Its inhibition is 4.44%.

Question: For `OC(COCc1ccccc1)CN1CCCC1` (configuration not stated), which inhibition is on record?
Answer: The inhibition was -16.3%.

Question: For `COc1cc(C(=O)N(C)C2CCCN(Cc3ccccc3F)C2)cc(OC)c1OC` (configuration not stated), which inhibition is on record?
Answer: The inhibition was -3.71%.

Question: For `Oc1c(CNc2ccccc2)cc(COCc2ccccc2)c2cccnc12`, which inhibition is on record?
Answer: The inhibition was -1.39%.

Question: For `COc1cc(CN2CCCCC2)ccc1OCc1ccccc1`, which inhibition is on record?
Answer: Its inhibition is -0.75%.

Question: With `CC(C)Oc1cccnc1N(C)C1CCN(Cc2ccccc2)CC1` as the molecule, how does the inhibition read?
Answer: The inhibition was 7.67%.

Question: For `CSc1ccc(CN(C)CC(=O)Nc2c(F)cccc2F)cc1`, which inhibition is on record?
Answer: Its inhibition is 4.59%.

Question: Which inhibition does the source give for `CC(C)c1ccc(NC(=O)C2=NNC(=O)CC2)cc1` here?
Answer: Its inhibition is 8.16%.

Question: For `O=C(CCCCC(=O)OCC1CCCO1)OCC1CCCO1` (configuration not stated), which inhibition is on record?
Answer: The inhibition was -25.2%.

Question: For `O=C1COc2ccccc2N1Cc1ccc(Cl)cc1`, which inhibition is on record?
Answer: The inhibition was -6.96%.

Question: With `Cc1c[n+](C)ccc1CC1C([N+](=O)[O-])=C[N-]c2ncnn21` (configuration not stated) as the molecule, how does the inhibition read?
Answer: The inhibition was -6.38%.

Question: For `O=C(Cc1ccc(O)cc1)NCCNC(=S)NCc1ccccc1`, which inhibition is on record?
Answer: Its inhibition is -12.1%.

Question: For `O=c1oc2ccccc2cc1-c1ccccc1`, which inhibition is on record?
Answer: Its inhibition is -7.16%.

Question: With `O=Cc1c(-c2ccccc2)cc2oc3ccccc3cc1-2` as the molecule, how does the inhibition read?
Answer: Its inhibition is 10.8%.

Question: For `S=C(NCc1ccccn1)Nc1ccccc1Cl`, which inhibition is on record?
Answer: Its inhibition is -10.4%.

Question: For `CCOc1ccc(NC(=O)NCc2ccccn2)cc1`, which inhibition is on record?
Answer: Its inhibition is -5.82%.

Question: Which inhibition does the source give for `O=C(NCc1ccccn1)Nc1ccccc1Cl` here?
Answer: Its inhibition is -1.88%.

Question: For `O=C(Cc1ccccn1)Nc1ccccc1`, which inhibition is on record?
Answer: Its inhibition is -8.73%.

Question: With `CCOc1ccc(NC(=O)CC(c2ccccc2)c2ccc(F)cc2)cc1` (configuration not stated) as the molecule, how does the inhibition read?
Answer: The inhibition was -2.67%.

Question: For `Cc1ccc(NC(=O)C(NCc2ccccn2)c2ccccc2)cc1` (configuration not stated), which inhibition is on record?
Answer: The inhibition was -1%.

Question: With `Cc1cc(C)cc(NC(=O)c2ccc(S(=O)(=O)C(F)F)cc2)c1` as the molecule, how does the inhibition read?
Answer: Its inhibition is 15.2%.

Question: Which inhibition does the source give for `COC(=O)C(C)Sc1ccc2nnc(-c3ccccc3)n2n1` (configuration not stated) here?
Answer: Its inhibition is 0.68%.

Question: Which inhibition does the source give for `COc1ccc(NS(=O)(=O)c2ccc3oc(SCc4ccc(F)cc4)nc3c2)cc1` here?
Answer: Its inhibition is -1.81%.

Question: Which inhibition does the source give for `O=C(O)c1cc(-c2cccs2)nn1-c1cccc(Cl)c1` here?
Answer: The inhibition was -3.66%.

Question: Which inhibition does the source give for `CC(C)CCNC(=O)CSc1nnc(-c2ccc(S(=O)(=O)N3CCCC3)cc2)n1C` here?
Answer: The inhibition was 1.62%.

Question: With `O=C(CSc1n[nH]c(-c2cccs2)n1)NCCc1ccccc1` as the molecule, how does the inhibition read?
Answer: Its inhibition is -3.95%.

Question: With `CN=c1scc(-c2cccs2)n1/N=C/c1ccc(O)c(O)c1O` as the molecule, how does the inhibition read?
Answer: Its inhibition is 28.1%.

Question: With `COCCN=c1scc(-c2ccco2)n1/N=C/c1ccc(O)c(O)c1O` as the molecule, how does the inhibition read?
Answer: Its inhibition is 13.4%.

Question: For `Cc1ccc(S(=O)(=O)N2CCN(C(=O)C3CCCC3)CC2)cc1C`, which inhibition is on record?
Answer: Its inhibition is -7.76%.

Question: With `CCCCC(=O)NC(c1ccc(N(CC)CC)cc1)c1ccc2cccnc2c1O` (configuration not stated) as the molecule, how does the inhibition read?
Answer: The inhibition was 11.6%.

Question: With `CCCC(=O)NC(c1ccc(C(C)C)cc1)c1ccc2cccnc2c1O` (configuration not stated) as the molecule, how does the inhibition read?
Answer: The inhibition was -11.7%.

Question: Which inhibition does the source give for `CCCC(=O)NC(c1ccc(Cl)cc1)c1ccc2cccnc2c1O` (configuration not stated) here?
Answer: Its inhibition is -7.24%.

Question: Which inhibition does the source give for `CCCCC(=O)NC(c1ccccc1)c1ccc2cccnc2c1O` (configuration not stated) here?
Answer: The inhibition was 17.1%.

Question: With `CCCCC(=O)NC(c1ccc(C(C)C)cc1)c1ccc2cccnc2c1O` (configuration not stated) as the molecule, how does the inhibition read?
Answer: Its inhibition is -9.31%.

Question: With `CCCC(=O)NC(c1ccc(C)cc1)c1ccc2cccnc2c1O` (configuration not stated) as the molecule, how does the inhibition read?
Answer: The inhibition was 4.97%.

Question: Which inhibition does the source give for `CCc1cc(C(=O)N2CCCC(C(=O)c3ccc(Oc4ccccc4)cc3)C2)n(C)n1` (configuration not stated) here?
Answer: Its inhibition is -0.31%.

Question: Which inhibition does the source give for `COc1ccc(NC(=O)c2ccc(NC(=O)CN(C)CC(=O)Nc3c(C)cccc3C)cc2)cc1` here?
Answer: Its inhibition is -7.57%.

Question: Which inhibition does the source give for `C/C=C\C=C\C(=O)N1CC2(CC(c3cccc(NC(=O)CC(c4ccccc4)c4ccccc4)c3)=NO2)C[C@H]1C(N)=O` (some centres not stated) here?
Answer: Its inhibition is 2.26%.

Question: Which inhibition does the source give for `COCCCNC(=O)c1cc(=O)n(Cc2ccc(Cl)cc2)c2ccccc12` here?
Answer: Its inhibition is 6.81%.

Question: For `CCCCCc1cc(=O)oc2c(C(CCN3CCN(c4ccccc4)CC3)c3ccc(N(C)C)cc3)c(OC)cc(OC)c12` (configuration not stated), which inhibition is on record?
Answer: The inhibition was -11.8%.

Question: For `CCCCCc1cc(=O)oc2c(C(CCN(CC)CC)c3cc(OC)c(OC)c(OC)c3)c(OC)cc(OC)c12` (configuration not stated), which inhibition is on record?
Answer: Its inhibition is 9.43%.

Question: For `CCCCCc1cc(=O)oc2c(C(CCN(CC)CC)c3ccc(OC)cc3)c(OC)cc(OC)c12` (configuration not stated), which inhibition is on record?
Answer: Its inhibition is 5.11%.

Question: With `CCCCCc1cc(=O)oc2c(C(CCN3CCCC(C)C3)c3ccc4c(c3)OCO4)c(OC)cc(OC)c12` (configuration not stated) as the molecule, how does the inhibition read?
Answer: The inhibition was 16.4%.

Question: Which inhibition does the source give for `CCCCCc1cc(=O)oc2c(C(CCN3CCCCC3)c3ccc(OC)cc3)c(OC)cc(OC)c12` (configuration not stated) here?
Answer: The inhibition was 18.7%.

Question: For `CCCCCc1cc(=O)oc2c(C(CCN3CCCC(C)C3)c3ccc(OC)cc3)c(OC)cc(OC)c12` (configuration not stated), which inhibition is on record?
Answer: The inhibition was 8.01%.

Source: PubChem BioAssay AID504329 (Southern Research Specialized Biocontainment Screening …, 2011)
